These results are taken from ChEMBL document CHEMBL1961873, “Compounds: GSK PKIS; Assays: Nanosyn kinase panel” (2012).

By inhibition is commonly meant the change of the read-out against control, counted positive when it falls.

In assay [1] the target is Sphingosine kinase 1 (Homo sapiens) (UniProt Q9NYA1). Particulars: at 1 µM.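 Further: mean SPHK1 inhibition value reported from the GSK PKIS kinase panel screen.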
The target of assay [2] is T1, Sphingosine kinase 2 (Homo sapiens) (UniProt Q9NRA0).
T1 sequence (whole entry): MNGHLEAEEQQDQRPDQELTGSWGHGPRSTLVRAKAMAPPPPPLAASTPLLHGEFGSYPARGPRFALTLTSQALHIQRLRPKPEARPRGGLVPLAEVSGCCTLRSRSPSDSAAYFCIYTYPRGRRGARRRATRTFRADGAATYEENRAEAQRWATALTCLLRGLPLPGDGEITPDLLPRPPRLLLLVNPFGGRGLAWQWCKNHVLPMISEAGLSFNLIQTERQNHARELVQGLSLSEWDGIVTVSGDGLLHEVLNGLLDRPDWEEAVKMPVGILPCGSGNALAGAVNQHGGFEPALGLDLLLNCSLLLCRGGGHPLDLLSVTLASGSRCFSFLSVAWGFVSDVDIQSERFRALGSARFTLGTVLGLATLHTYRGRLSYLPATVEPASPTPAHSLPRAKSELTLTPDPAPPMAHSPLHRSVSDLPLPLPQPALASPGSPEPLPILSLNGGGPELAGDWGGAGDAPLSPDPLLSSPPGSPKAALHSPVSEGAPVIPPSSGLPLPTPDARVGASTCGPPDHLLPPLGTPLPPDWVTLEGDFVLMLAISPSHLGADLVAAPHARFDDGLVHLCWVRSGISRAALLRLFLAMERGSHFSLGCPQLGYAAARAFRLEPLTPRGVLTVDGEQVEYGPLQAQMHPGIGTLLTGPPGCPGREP
Particulars: at 0.1 µM.

The target in assay [3] is T1, Sphingosine kinase 2 (Homo sapiens). To be noted: at 1 µM.
Assay [4] deals with Casein kinase II subunit alpha (Homo sapiens) (UniProt P68400). To be noted: at 0.1 µM.
Assay [5] has the same target. To be noted: at 1 µM.
Assay [6] has as its target T2, Inhibitor of nuclear factor kappa-B kinase subunit alpha (Homo sapiens) (UniProt O15111).
T2 sequence (whole entry): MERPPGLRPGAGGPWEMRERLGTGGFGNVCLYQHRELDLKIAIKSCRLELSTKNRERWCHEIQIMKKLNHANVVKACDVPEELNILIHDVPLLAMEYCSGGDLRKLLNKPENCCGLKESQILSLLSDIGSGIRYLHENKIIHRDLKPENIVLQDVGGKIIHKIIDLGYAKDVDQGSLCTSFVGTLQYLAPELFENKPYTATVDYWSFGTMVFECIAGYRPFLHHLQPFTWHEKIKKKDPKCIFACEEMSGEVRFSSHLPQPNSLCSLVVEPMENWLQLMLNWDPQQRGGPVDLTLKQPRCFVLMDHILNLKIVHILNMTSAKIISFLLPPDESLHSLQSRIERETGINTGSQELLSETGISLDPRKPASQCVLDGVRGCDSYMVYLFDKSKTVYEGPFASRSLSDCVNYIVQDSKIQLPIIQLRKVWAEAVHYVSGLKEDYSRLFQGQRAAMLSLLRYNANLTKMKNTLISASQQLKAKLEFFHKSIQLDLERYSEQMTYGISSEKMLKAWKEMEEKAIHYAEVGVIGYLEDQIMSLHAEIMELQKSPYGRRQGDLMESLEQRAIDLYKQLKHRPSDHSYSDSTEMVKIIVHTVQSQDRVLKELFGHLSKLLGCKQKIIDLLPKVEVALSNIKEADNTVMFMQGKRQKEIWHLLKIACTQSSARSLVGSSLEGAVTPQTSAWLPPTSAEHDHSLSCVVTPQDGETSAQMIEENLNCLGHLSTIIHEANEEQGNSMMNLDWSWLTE
To be noted: at 0.1 µM.

In assay [7] the target is T2, Inhibitor of nuclear factor kappa-B kinase subunit alpha (Homo sapiens). Particulars: at 1 µM.
Assay [8] addresses T3, Inhibitor of nuclear factor kappa-B kinase subunit beta (Homo sapiens) (UniProt O14920).
T3 sequence (whole entry): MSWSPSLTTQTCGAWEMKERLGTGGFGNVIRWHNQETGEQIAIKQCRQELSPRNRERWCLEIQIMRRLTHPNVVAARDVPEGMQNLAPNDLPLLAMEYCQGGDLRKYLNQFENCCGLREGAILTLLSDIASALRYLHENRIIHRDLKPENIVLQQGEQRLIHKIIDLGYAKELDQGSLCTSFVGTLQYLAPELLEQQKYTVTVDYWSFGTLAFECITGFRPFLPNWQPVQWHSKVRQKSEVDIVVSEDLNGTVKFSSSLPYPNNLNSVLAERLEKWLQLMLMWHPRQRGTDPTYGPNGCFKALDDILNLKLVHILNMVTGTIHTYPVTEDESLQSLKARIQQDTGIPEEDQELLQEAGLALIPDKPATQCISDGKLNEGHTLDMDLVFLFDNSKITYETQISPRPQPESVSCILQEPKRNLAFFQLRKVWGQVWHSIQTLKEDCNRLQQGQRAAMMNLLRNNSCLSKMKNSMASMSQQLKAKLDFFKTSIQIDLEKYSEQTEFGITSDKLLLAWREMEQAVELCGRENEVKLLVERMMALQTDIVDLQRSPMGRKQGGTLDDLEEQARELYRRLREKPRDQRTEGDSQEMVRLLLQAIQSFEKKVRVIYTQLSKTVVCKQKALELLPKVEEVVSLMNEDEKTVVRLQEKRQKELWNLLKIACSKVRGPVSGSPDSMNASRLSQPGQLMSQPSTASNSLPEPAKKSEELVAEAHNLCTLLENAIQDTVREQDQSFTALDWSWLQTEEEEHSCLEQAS
To be noted: at 0.1 µM.

Assay [9] concerns the target T3, Inhibitor of nuclear factor kappa-B kinase subunit beta (Homo sapiens). To be noted: at 1 µM.
Assay [10] has as its target T4, Inhibitor of nuclear factor kappa-B kinase subunit epsilon (Homo sapiens) (UniProt Q14164).
T4 sequence (whole entry): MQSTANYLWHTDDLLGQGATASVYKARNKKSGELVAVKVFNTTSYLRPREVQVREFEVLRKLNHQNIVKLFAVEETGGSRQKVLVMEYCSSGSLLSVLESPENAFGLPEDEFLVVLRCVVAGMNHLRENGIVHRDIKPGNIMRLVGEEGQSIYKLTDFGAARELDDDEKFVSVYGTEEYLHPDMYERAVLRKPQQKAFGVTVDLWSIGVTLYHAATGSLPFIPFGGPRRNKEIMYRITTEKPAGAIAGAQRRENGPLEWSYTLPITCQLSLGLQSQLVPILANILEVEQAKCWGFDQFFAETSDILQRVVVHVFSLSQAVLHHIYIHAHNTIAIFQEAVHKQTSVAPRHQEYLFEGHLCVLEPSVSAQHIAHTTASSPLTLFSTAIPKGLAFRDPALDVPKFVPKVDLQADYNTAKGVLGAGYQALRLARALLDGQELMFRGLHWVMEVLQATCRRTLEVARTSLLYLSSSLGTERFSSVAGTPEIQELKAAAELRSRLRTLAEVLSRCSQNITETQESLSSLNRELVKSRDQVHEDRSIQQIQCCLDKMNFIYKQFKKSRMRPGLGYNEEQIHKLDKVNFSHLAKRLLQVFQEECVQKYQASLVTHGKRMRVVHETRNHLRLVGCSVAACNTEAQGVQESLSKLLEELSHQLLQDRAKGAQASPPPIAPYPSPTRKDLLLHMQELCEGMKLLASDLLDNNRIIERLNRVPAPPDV
Particulars: at 0.1 µM.

Assay [11] deals with T4, Inhibitor of nuclear factor kappa-B kinase subunit epsilon (Homo sapiens). To be noted: at 1 µM.
Assay [12] deals with T5, Serine/threonine-protein kinase Nek1 (Homo sapiens) (UniProt Q96PY6).
T5 sequence (whole entry): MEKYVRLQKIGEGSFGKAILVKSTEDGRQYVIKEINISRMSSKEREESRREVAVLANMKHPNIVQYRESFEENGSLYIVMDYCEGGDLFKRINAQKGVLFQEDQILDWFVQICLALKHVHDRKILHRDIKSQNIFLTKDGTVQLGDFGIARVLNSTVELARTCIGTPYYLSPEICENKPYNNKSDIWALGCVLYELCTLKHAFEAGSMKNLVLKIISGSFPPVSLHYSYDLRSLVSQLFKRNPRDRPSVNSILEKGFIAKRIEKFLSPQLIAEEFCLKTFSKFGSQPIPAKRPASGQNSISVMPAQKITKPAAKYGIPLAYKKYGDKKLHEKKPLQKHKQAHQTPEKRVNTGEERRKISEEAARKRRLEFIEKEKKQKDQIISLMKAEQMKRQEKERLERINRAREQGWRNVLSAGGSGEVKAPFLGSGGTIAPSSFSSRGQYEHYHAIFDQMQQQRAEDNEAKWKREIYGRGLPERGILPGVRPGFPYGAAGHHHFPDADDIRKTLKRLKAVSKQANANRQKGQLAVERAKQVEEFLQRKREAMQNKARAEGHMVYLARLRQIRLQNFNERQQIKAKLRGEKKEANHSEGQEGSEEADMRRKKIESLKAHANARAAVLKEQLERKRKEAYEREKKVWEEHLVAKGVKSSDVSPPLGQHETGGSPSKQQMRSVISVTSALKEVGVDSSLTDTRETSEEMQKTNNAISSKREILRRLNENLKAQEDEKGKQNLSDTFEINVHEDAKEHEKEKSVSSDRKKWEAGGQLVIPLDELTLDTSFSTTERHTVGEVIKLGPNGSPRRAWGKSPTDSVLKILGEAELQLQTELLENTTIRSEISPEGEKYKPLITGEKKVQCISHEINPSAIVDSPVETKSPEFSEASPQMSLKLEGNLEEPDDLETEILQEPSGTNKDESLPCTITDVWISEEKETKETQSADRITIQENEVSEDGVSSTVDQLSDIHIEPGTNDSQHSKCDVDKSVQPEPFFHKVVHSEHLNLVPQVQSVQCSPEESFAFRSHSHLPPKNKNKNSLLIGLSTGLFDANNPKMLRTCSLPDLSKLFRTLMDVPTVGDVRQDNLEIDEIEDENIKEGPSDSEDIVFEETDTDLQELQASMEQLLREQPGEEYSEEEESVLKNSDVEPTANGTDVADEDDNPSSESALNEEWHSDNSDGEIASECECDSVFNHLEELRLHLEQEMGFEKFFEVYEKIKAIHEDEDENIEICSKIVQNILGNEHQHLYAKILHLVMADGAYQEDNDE
Particulars: at 0.1 µM.

Assay [13] has as its target T5, Serine/threonine-protein kinase Nek1 (Homo sapiens). Particulars: at 1 µM.
Assay [14] addresses T6, Serine/threonine-protein kinase Nek2 (Homo sapiens) (UniProt P51955).
T6 sequence (whole entry): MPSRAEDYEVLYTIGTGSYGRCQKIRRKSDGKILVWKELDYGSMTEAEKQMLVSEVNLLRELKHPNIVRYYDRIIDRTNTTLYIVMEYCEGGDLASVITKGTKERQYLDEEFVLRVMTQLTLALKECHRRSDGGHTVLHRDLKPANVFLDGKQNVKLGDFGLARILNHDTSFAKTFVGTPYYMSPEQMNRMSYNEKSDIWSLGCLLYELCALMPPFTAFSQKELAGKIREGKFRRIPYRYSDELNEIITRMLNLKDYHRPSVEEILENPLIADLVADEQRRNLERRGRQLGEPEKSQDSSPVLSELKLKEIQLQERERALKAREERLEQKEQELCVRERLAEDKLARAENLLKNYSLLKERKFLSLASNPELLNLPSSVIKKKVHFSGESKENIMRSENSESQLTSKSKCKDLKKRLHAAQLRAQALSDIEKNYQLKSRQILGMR
To be noted: at 0.1 µM.

Assay [15] addresses T6, Serine/threonine-protein kinase Nek2 (Homo sapiens). Particulars: at 1 µM.
The target in assay [16] is Serine/threonine-protein kinase Nek6 (Homo sapiens) (UniProt Q9HC98). To be noted: at 0.1 µM.
Assay [17] shares this target. Particulars: at 1 µM.
The target of assay [18] is Serine/threonine-protein kinase Nek7 (Homo sapiens) (UniProt Q8TDX7). Particulars: at 0.1 µM.
Assay [19] shares this target. To be noted: at 1 µM.
The target of assay [20] is T7, Serine/threonine-protein kinase Nek9 (Homo sapiens) (UniProt Q8TD19).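 Further: reported value is the mean percent inhibition of NEK9.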
T7 sequence (whole entry): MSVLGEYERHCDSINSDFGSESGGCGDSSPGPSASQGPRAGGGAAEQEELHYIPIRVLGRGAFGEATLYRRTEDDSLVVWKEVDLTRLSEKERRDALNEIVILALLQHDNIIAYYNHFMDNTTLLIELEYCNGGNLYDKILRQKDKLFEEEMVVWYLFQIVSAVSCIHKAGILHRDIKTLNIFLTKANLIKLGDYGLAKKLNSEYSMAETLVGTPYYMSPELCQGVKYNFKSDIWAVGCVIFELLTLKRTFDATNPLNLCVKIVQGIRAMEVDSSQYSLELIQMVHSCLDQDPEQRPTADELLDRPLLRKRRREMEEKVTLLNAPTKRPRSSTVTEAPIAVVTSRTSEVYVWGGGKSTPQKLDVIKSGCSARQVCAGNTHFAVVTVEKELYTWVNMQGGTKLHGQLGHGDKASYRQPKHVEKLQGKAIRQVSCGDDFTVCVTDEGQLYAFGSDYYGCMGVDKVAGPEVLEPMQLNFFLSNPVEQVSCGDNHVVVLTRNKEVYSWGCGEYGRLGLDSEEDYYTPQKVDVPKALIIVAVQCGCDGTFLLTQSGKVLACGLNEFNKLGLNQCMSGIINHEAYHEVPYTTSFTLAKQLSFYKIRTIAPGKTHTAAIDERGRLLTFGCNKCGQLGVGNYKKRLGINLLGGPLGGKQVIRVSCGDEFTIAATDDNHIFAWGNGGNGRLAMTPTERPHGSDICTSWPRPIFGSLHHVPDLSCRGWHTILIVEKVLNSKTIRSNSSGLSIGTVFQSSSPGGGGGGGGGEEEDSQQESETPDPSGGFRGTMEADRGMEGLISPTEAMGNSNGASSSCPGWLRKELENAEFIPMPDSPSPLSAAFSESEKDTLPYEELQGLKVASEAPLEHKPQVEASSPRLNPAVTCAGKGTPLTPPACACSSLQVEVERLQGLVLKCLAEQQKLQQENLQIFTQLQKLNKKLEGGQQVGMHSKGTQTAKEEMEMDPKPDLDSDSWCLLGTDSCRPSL
Particulars: at 0.1 µM.

Sequence of Serine/threonine-protein kinase Nek7 (Homo sapiens) (Q8TDX7 whole entry, looked up): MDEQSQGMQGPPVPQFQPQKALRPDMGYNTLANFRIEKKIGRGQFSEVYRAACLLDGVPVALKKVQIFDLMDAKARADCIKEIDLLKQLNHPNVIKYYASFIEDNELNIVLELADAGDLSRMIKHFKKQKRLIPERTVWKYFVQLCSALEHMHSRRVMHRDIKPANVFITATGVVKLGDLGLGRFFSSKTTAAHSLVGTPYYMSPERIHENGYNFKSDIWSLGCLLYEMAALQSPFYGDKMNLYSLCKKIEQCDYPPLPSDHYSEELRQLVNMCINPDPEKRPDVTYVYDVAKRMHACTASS
Sequence of Casein kinase II subunit alpha (Homo sapiens) (P68400 whole entry, looked up): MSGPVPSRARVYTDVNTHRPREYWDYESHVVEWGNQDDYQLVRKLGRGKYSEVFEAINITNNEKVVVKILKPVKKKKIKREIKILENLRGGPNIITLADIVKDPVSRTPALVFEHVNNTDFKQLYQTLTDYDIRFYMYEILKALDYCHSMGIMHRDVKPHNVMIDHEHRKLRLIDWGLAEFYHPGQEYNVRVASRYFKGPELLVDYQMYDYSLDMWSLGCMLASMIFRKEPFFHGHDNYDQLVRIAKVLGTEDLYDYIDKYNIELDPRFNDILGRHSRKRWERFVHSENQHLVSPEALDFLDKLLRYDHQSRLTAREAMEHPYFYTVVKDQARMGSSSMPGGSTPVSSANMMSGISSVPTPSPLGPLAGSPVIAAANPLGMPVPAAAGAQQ
Sequence of Serine/threonine-protein kinase Nek6 (Homo sapiens) (Q9HC98 whole entry): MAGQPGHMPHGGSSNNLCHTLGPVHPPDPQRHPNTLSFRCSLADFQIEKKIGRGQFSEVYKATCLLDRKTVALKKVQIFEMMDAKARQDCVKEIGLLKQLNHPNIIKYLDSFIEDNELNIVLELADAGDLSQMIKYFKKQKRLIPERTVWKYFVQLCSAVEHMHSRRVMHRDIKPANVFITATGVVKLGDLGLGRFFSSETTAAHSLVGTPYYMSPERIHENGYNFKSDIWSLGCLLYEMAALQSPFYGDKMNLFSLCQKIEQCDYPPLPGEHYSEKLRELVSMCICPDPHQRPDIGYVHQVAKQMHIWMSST
Sequence of Sphingosine kinase 1 (Homo sapiens) (Q9NYA1 whole entry): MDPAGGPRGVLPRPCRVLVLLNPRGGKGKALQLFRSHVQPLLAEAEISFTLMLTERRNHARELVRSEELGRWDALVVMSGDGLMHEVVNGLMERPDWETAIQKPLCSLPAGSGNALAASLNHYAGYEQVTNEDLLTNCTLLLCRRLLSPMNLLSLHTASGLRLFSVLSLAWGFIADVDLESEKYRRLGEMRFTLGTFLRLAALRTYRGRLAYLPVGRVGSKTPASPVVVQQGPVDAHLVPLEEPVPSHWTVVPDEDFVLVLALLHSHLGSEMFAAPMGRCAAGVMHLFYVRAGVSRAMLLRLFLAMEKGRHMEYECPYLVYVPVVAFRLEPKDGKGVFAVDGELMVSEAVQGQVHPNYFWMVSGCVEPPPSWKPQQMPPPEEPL

With `Fc1ccc(-c2ncn(C3CCNCC3)c2-c2ccnc(Oc3ccc(Oc4ccccc4)cc3)n2)cc1`, the inhibition in assay [1] was -0.85%; in [2], -0.41%; in assay [3] it was -0.56%; in assay [4], 4.31%; in assay [5], 4.14%; in assay [6], 4.44%. The inhibition came out at 5.03% in assay [7]; 5.84% in assay [8]; 6.14% in [9]; 7.47% in [10]; 6.34% in [11]; 1.09% in assay [12]. Also, the inhibition in assay [13] is 1.58%; in [14], 5.87%; in assay [15], 3.38%; in assay [16], -2.46%; in assay [17] it was 2.86%; in assay [18], 3.94%. In addition, the inhibition in assay [19] worked out at 9.34%; in assay [20] it was 4.61%.
